TMEM16A act = activates or potentiates the mouse TMEM16A chloride channel. Q8BHY3. actives 0.3% (n = 340,000). B-score at 10 µM. AID 623877. HEK293 TMEM16A/YFP-H148Q/I152L, iodide quench fluorescence; stronger effect = lower value;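 active = fluorescence-ratio B-score plate-corrected deviation score at least 3 library SD below zero, with starting fluorescence score within 5 deviations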;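 note: channel opened by trigger with iodide after compound preincubation; score built on the fluorescence ratio of max minus min over baseline; more negative score means more quench and so TMEM16A activation or potentiation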
Target sequence (Q8BHY3 whole entry, looked up): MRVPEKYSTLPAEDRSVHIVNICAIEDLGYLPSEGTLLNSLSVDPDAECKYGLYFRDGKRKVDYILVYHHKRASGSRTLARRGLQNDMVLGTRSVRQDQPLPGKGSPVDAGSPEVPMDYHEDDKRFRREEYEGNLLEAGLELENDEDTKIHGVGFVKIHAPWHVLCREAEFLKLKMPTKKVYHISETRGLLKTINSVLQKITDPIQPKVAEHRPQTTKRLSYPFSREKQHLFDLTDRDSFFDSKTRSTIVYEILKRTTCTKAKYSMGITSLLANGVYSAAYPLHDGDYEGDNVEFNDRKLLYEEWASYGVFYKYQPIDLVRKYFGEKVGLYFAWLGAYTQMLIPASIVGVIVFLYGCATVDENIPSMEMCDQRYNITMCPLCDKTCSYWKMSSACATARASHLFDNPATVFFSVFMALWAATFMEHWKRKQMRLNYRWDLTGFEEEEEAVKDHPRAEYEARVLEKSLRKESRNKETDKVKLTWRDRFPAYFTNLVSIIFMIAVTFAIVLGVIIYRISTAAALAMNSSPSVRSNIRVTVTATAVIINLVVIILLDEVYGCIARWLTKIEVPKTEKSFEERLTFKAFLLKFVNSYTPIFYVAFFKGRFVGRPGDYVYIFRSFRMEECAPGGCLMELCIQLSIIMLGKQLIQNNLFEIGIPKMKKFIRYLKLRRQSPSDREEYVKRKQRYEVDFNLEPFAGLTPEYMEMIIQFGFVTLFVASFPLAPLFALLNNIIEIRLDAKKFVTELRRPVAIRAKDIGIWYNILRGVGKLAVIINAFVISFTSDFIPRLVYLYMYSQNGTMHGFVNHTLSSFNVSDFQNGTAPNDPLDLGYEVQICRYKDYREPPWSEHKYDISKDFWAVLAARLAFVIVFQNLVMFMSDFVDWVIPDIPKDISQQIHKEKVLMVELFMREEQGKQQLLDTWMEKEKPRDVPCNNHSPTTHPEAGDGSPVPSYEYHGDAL
ANO1 block = mouse TMEM16A channel inhibition, primary screen | HEK293 TMEM16A/YFP iodide influx fluorescence, ionomycin | normalized B-score (activity score, 25-100; higher = stronger inhibition) at 10 µM | actives 1.2% (n = 310,000);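 active = ratio plate-corrected score three or more library SD toward inhibition, starting fluorescence score within five deviations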;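 note: score derived from kinetic fluorescence span divided by baseline fluorescence per well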
ABCB6 inh 2 = blocks the human ABCB6 transporter; K562-ABCB6 porphyrin accumulation, flow cytometry, 1 h; stronger effect = lower value; fluorescence ratio to DMSO, % at 10 µM; Q9NP58; actives 0.19% (n = 360,000); AID 602162;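 active = fluorescence ratio to DMSO below 75%, the collection mean minus 3 SD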;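 note: signal is porphyrin accumulated inside mitochondria; 100% equals median channel fluorescence of DMSO control wells; lower ratio means ABCB6 inhibition with less porphyrin fluorescence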
iPSC survival up = hiPSC single-cell survival enhancement; ATPlite luminescence; 100% = ROCK inhibitor wells, 0% = DMSO; survival enhancement, % at 20 µM; actives 0.044% (n = 360,000); in the data active = survival enhancement above about 18%;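 note: cells exposed to compounds for 16 hours before the ATP read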
DAGLB inhibitor = blocks human DAGLB lipase activity. Q8NCG7. HEK293T DAGLB membrane lysate, EnzChek fluorogenic substrate. inhibition, % at 5.17 µM. actives 0.059% (n = 340,000). AID 504411; in the data active = inhibition above about 34%;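 note: 0% = enzyme with vehicle and 100% = wells lacking enzyme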
Active calls of the source: *; i = inactive; nt = no result shown; ! = not confirmed by another sample. The list is not random: actives were taken first. Their share in the collection is about 1.5%.

SMILES | TMEM16A act | ANO1 block | ABCB6 inh 2 | iPSC survival up | DAGLB inhibitor
COc1ccccc1CNS(=O)(=O)c1ccc2c(c1)CC(C)N2C(=O)C1CCC1 (stereo unspecified) | i | 25* | 101.0 | -0.5 | -22.4
C[C@H]1CN([C@@H](C)CO)C(=O)CCCn2nncc2CO[C@H]1CN(C)S(=O)(=O)c1ccc(-n2cccn2)cc1 | nt | nt | 98.0 | 0.5 | -0.9
COCCCNC(=O)c1csc([C@H]2C[C@H](O)[C@@H](CO)O2)n1 | nt | nt | 94.0 | -1.9 | nt
COc1ccc(CCNC(=O)C2CCN(C(=O)c3ccc(Cl)cc3)CC2)cc1OC | i | i | 100.0 | 1.7 | -1.9
Oc1c(Br)cc(Br)cc1CNc1ccc(F)cc1 | i | i | 97.0 | -0.6 | -0.6
CN(NS(=O)(=O)c1ccc(Br)cc1)c1nc(C(F)(F)F)nc2ccccc12 | i | 25* | 95.0 | 0.9 | 3.5
CC1CNCCN1S(=O)(=O)c1cccc2cnccc12 (stereo unspecified) | i | i | 102.0 | 20.0*! | 3.1
O=C(CCl)Nc1cccc(Oc2cnccn2)c1 | i | i | 7.0* | -1.1 | 3.0
Cn1c(O)c(C=Nc2ccc(N3CCOCC3)cc2)c(=O)n(C)c1=S | -4.83* | nt | 98.0 | 0.9 | 1.5
COc1ccc(N/N=C(\C#N)C(N)=O)cc1 | i | i | 103.0 | -2.8 | -0.4
Cc1ccc(NC(=O)/C(C#N)=C(\N)C(Cl)(Cl)Cl)nc1 | -11.1* | i | 100.0 | -0.7 | -1.2
COc1ccc(C2(C(=O)Nc3ccc(S(N)(=O)=O)cc3)CCCC2)cc1 | -5.12* | i | 97.0 | -0.2 | -4.5
CC(C)Cc1ccc(CN2CCCC(NC(=O)c3ccoc3)C2)cc1 (stereo unspecified) | i | i | 103.0 | -0.4 | -2.0
Cc1ccc(NC(=O)c2cccs2)cc1S(=O)(=O)Nc1cccc(Cl)c1 | i | 100* | 89.0 | -2.2 | -5.0
O=c1c2cc(Cl)ccc2nc(-c2ccc([N+](=O)[O-])cc2)n1O | i | i | 93.0 | -0.9 | -11.5
O=C(/C=C/c1cccc([N+](=O)[O-])c1)NCCSCc1cccc(Cl)c1 | i | 100* | 102.0 | -1.2 | -4.0
Clc1ccc(-c2ccnc(Oc3cc(Cl)ccc3Cl)n2)cc1 | i | 25* | 97.0 | -2.7 | -5.2
Cc1nc2ccc(C(=O)N(C)Cc3ccccc3)cn2c1N(C)C(=O)CCc1ccccc1 | nt | nt | 99.0 | 0.5 | nt
CCOc1ccccc1NC(=O)C(NCC1CCCCC1)c1ccccc1 (stereo unspecified) | i | 25* | 92.0 | -0.4 | -18.0
COc1ccc(S(=O)(=O)N(Cc2ccc(OC)c(OC)c2)Cc2ccco2)cc1 | i | 25* | 94.0 | 0.0 | -3.3
CCc1nc2ccc(C(=O)N(C)CCCN(C)C)cn2c1N(CC)CCOC | nt | nt | 99.0 | 1.8 | nt
CCNc1nc(CC)nc2c1oc1ccccc12 | i | i | 112.0 | -2.6 | 0.6
COc1cc(CN2CCNC(=O)C2CC(=O)NCCCC2CCCC2)cc(OC)c1 (stereo unspecified) | i | i | 106.0 | 0.5 | 0.6
CC1=NN(C(N)=S)C(=O)C1N=Nc1c(Cl)cc([N+](=O)[O-])cc1Cl (stereo unspecified) | i | 25* | 95.0 | 2.8 | 33.6
CC(NC(=O)C1CCC(CNS(=O)(=O)c2ccccc2)CC1)c1ccccc1 (stereo unspecified) | i | i | 106.0 | 0.7 | -0.6
SMILES | TMEM16A act | ANO1 block | ABCB6 inh 2 | iPSC survival up | DAGLB inhibitor
CCOc1ccc(C(=O)NC(C(=O)NCCc2ccc(OC(F)F)cc2)C(C)C)cc1 (stereo unspecified) | i | i | 100.0 | -0.7 | -10.5
Cc1ccc(S(=O)(=O)Cc2ccc(C(=O)N3CCN(c4ccccn4)CC3)o2)cc1 | i | i | 98.0 | -0.5 | 1.6
Oc1c(Br)cc(Br)cc1CNc1cnc2ccccc2c1 | i | 25* | 93.0 | -0.7 | 4.9
O=C(CSCCc1ccccn1)Nc1ccccn1 | i | i | 103.0 | 2.1 | -2.1
COc1ccc(-c2cc(N)n(S(=O)(=O)c3c(F)c(F)c(F)c(F)c3F)n2)cc1OC | i | 100* | 98.0 | 9.1 | 10.7
CN1C(=O)/C(=C/c2cc(N=Nc3ccccc3)ccc2O)SC1=S | i | 100* | 109.0 | -0.3 | 3.4
O=C(COC(=O)c1ccc(O)cc1)Nc1cccc(S(=O)(=O)NC2=NCCC2)c1 | -31.5* | nt | 97.0 | 0.1 | -1.0
CCCCSc1nc(N)nc2c1ncn2C1OC(CO)C(O)C1O (stereo unspecified) | nt | nt | 103.0 | 0.9 | nt
COc1ccc(/C=C\C(=O)O[C@@H]2C(O)C(O[C@@H]3OC(C)[C@H](O[C@@H]4OCC(O[C@H]5O[C@H](CO)[C@@H](O)C(O)C5O)C(O)C4O)C(O)C3O)[C@H](OC(=O)[C@]34CCC(C)(C)C[C@@H]3C3=CCC5[C@@]6(C)CC(O)C(O[C@@H]7OC(CO)C(O)[C@H](O)[C@H]7O)[C@@](C)(C(=O)O)C6CC[C@@]5(C)[C@]3(CO)CC4)O[C@H]2C)cc1 (stereo partly specified) | -32.1* | nt | 100.0 | -0.2 | 6.4
CCCN(CCC)C(=O)Cn1c(=O)c2sccc2n2c(=S)sc(-c3ccccc3)c12 | i | i | 432.0 | -0.9 | -1.2
COc1cc(S(=O)(=O)Nc2ccc(C)cc2)ccc1N=Cc1c(C)c(C#N)c(=O)n(C)c1O | -6* | i | 99.0 | -1.4 | nt
C[C@@H](C(=O)NCCc1ccccc1F)N1C(=O)N2CCc3c([nH]c4ccccc34)[C@@]2(C)C1=O | i | 25* | 98.0 | -0.7 | -0.7
CCOc1ccc(S(=O)(=O)Nc2cccc(C(=O)N3CCN(c4ccc(OC)cc4)CC3)c2)cc1 | i | i | 93.0 | 21.2* | -2.7
O=C1CC(N2CCCN(C3CC(=O)N(c4ccc(F)cc4)C3=O)CC2)C(=O)N1c1ccc(F)cc1 (stereo unspecified) | -8.57* | i | 198.0 | -0.1 | -1.3
O=C(CSCCc1ccccn1)Nc1cccnc1Cl | i | 25* | 99.0 | -1.4 | -1.0
COC(=O)c1c[nH]c2c1-c1cc(C(=O)OCc3ccccc3)n(S(=O)(=O)c3ccc(C)cc3)c1C(=O)C2=O | i | nt | 97.0 | -3.9 | 4.2
O=C(Nc1ccccc1C(=O)O)C1=NN=CC1 | i | i | 96.0 | 0.2 | 0.7
Cc1cc(C)nc(N/N=C/c2sccc2C)n1 | i | i | 83.0 | 1.5 | -0.5
N#CC(C#N)=C(Nc1ccc(F)cc1)SCc1cccc(F)c1 | i | 25* | 90.0 | 2.2 | 9.5
COc1ccc(Cn2cc(CN3CCOCC3)nn2)cc1 | nt | nt | 99.0 | 0.4 | nt
CC(C)c1ccc(C(=O)N(c2ccccn2)C(C)c2ccco2)cc1 (stereo unspecified) | i | i | 96.0 | -3.1 | -6.7
CC(C)(C)NC1=NCCNC(c2ccccc2)=C1 | nt | nt | 101.0 | -0.4 | 0.7
N#C/C(=N/Nc1ccc(OC(F)(F)F)cc1)C(N)=S | i | 100* | 81.0 | -0.5 | 10.5
O=C(CNC(=O)c1ccc(Cl)cc1)OCn1nnc2ccccc2c1=O | i | nt | 94.0 | -0.6 | 1.4
